Results published in PubChem BioAssay AID2289 (National Center for Advancing Translational Sciences (NCATS), 2010).
“And” between values parts separate entries of the source, which are not always exact repeats. Equal entries are not always repeated. The whole screen tested about 340,000 compounds, of which about 3,300 (0.97%) were called active. Not shown: some 9% with an inconclusive outcome. The call rests on the fitted dose curve; in most records, active means well fitted inhibition curve with a large enough effect; inconclusive means small, poorly fitted or top-dose-only effect, or effect the other way; inactive means flat fitted curve, though single readings scatter. The list shows a part of the results.

Assay: qHTS Assay for Modulators of miRNAs and/or Inhibitors of miR-21; further: nearly all actives have a fitted effect of over 55% in size
Details: HeLa miR-21-FLuc reporter, luciferase luminescence, 48 h; actives lower the signal
Description: MLSCN Grant: 1 R21 NS059478-01 Assay Provider: Qihong Huang, The Wistar Institute NCGC Assay Overview: MicroRNAs (miRNAs) are endogenously encoded small (~20-25 nucleotides), nonprotein-coding RNAs that are involved in post-transcriptional repression of target messenger RNAs (mRNAs) (Le and Hannon, 2004). Estimated to be involved in the regulation of 30% of all protein-coding mRNAs (Filipowicz et al., 2008), miRNAs play a significant role in many biological processes including cellular differentiation and tissue development (Ghildiyal and Zamore, 2009).
NCGC Assay Protocol Summary: Reagents: HeLa cells stably expressing firefly luciferase (FLuc) under the control of a CMV promoter (upstream) and a miR-21 binding sequence directly downstream of the gene. These cells endogenously express miR-21. Control compounds used were compound C3 (provided by collaborator), N6-phenyladenosine (MP Biomedicals, 0215379625), and DMSO. Assay Summary: 6uL of HeLa miR-21-FLuc cells in assay buffer (DMEM, Invitrogen #21063-029; 10% FBS, HyClone #SH30071.03) were dispensed at 2000cells/well (3.3 x 10^5 cells/mL) into Greiner solid-white TC-treated 1536-well plates using a Multidrop Combi (Thermo Fisher Scientific). Plates were incubated for one hour at 37 degree Celsius, 95% humidity, 5% CO2. These assay plates were then treated with 23nL of compound or DMSO using a Kalypsys pin tool, which allows for delivery of a 24-point titration of each compound to the assay plate, with a final compound concentration ranging from approximately 40uM to 5pM. Assay plates were then incubated for 48 hours. After incubation, plates were allowed to come to RT for one hour prior to delivery of 3uL of 3X luciferase detection reagent. After a 15 minute incubation to allow for cell lysis, luciferase activity was measured using a ViewLux CCD imager (PerkinElmer), with an average exposure time of 2-12 seconds. Keywords: NIH Roadmap, MLPCN, MLSMR, qHTS, miR-21, microRNA, firefly luciferase, FLuc.
Potency means the concentration at half of the fitted maximal effect.

Potency, active:
O=C(c1ccco1)N1CCN(C(c2ccccn2)c2nnnn2C2CCCC2)CC1 (stereo not given) 7.36 µM
O=C(OCCOc1ccccc1)c1n[nH]c2ccccc12 1.47 µM
Nc1c(C(=O)N/N=C/c2ccccc2)cnn1-c1ccccc1 1.47 µM
COc1ccccc1N=c1oc2cc(O)ccc2cc1C(=O)NCC1CCCO1 (stereo not given) 9.27 µM
Cc1ccccc1C(=O)OCc1cc(=O)n2nc(C(C)C)sc2n1 2.33 µM
COc1cccc(C(=O)/C=C/Nc2ccc(S(=O)(=O)Nc3cnc4ccccc4n3)cc2)c1 7.36 µM
Cc1cccc2nc(=S)n(C(=O)c3ccco3)n12 0.521 µM
N/C(Cc1ccc([N+](=O)[O-])cc1)=N\OC(=O)c1ccccc1F 16.5 µM
Nc1nnc(-c2ccc(Cl)cc2Cl)s1 8.26 µM
O=C(Nc1ccc(F)cc1)c1nsc(Cl)c1Cl 1.65 µM
COc1ccc(O)c(/C=N/N2CCCCC2)c1 5.21 µM
Cc1nc(Cl)cc(N/N=C/c2ccc(O)cc2)n1 18.5 µM
CC(C)CN1CCc2nc(Nc3ccc(F)cc3F)ncc2C1 7.36 µM
CCOc1ccccc1CNC(=O)c1cccc(NC(=O)c2nsc3ccccc23)c1 3.29 µM
COc1ccc(-c2cc(=Nc3ccc(C(=O)O)cc3)c3cc(C)ccc3o2)cc1 2.07 µM
Cc1ccc(OCCn2cnc3c(N)ncnc32)cc1 16.5 µM
COc1ccccc1N1CCN(C(=O)c2nc(-c3ccc(C)cc3)n3c2CCCCC3)CC1 1.47 µM
CS(=O)c1ccccc1-c1nc(-c2ccc(Cl)cc2)no1 (stereo not given) 6.56 µM
CCc1c(C)sc(NC(=O)c2cccs2)c1C#N 5.21 µM
Cc1nn(Cc2ccccc2Cl)c(Cl)c1C(=O)NCCc1ccccc1 2.07 µM
CCCc1cc(C(=O)Nc2cc(C)ccc2O)no1 3.69 µM
CNc1cccc2c1C(=O)c1ccccc1C2=O 11.7 µM
COc1ccc(NC(=S)N2CCc3ccccc32)cc1OC 16.5 µM
COc1cccc(C(=O)Nc2ccc3c(c2)C(=O)c2ccccc2C3=O)c1 2.93 µM
COc1ccc(NC(=O)CSc2nc(SC)ns2)cc1 6.56 µM
CCCNC(=O)c1cc(-c2ccco2)on1 3.69 µM
CCOC(=O)NC(=O)CSc1nc(-c2ccc(C)c(C)c2)cn1-c1ccccc1 6.56 µM
N/C(CS(=O)(=O)c1ccccn1)=N\OC(=O)c1ccccc1Cl 4.65 µM
Cc1cc(SCCOc2ccccc2)nc(N)n1 16.5 µM
Clc1cc2nc(-c3cccnc3Cl)[nH]c2cc1Cl 1.04 µM
CCCCNC(=O)c1cccc(NC(=O)c2nsc3ccccc23)c1 2.93 µM
c1ccc(-c2cc(-c3ccccc3)[nH]n2)cc1 1.65 µM
Cc1cc2cc3c(N)[nH]nc3nc2cc1C 14.7 µM
Cc1nn(Cc2c(F)c(F)c(F)c(F)c2F)c(C)c1NC(=O)c1cccc(COc2ccc(Cl)cc2)c1 7.36 µM
Cc1ccc(-c2cn(-c3ccccc3)c(SCC(=O)NC3CCS(=O)(=O)C3)n2)cc1C (stereo not given) 7.36 µM
COc1ccc(NC(=S)c2ccccc2)cc1 6.56 µM
COc1ccccc1C(=O)COC(=O)c1ccc(N(C)C)cc1 3.29 µM
Cc1ccc(NC(=O)c2sc3nc(N)c(C#N)cc3c2N)cc1 5.85 µM
CCCc1cc(C(=O)Nc2cccc(Cl)c2C)no1 6.56 µM
COc1ccc(C(=O)NCCOc2ccccc2Cl)c(OC)c1OC 5.85 µM
CC1CN(C(=O)N2CCC(C(=O)NCc3cccs3)CC2)c2ccccc2O1 (stereo not given) 1.47 µM
N/C(=N\OC(=O)Cc1ccc(Cl)cc1)c1ccccn1 13.1 µM
COc1cccc(NCCC(=O)c2cccc([N+](=O)[O-])c2)c1 13.1 µM
Cc1cc(C(=O)COC(=O)c2cc(Cl)ccc2N)c(C)n1Cc1ccco1 2.93 µM
C=CCN1C(=O)C(=O)N(Cc2nc3ccccc3s2)C1=O 11.7 µM
COCC(=O)Nc1ccc(OCc2ccccc2)cc1 11.7 µM
CC(C)c1ccc(NC(=O)COc2ccccc2)cc1 7.36 µM
Cc1cs/c(=N\N=C\c2ccc(O)cc2)n1Cc1ccco1 11.7 µM
CCC(C)(C)c1ccc2c(c1)C(=O)c1ccccc1C2=O 1.65 µM
Nc1nn2cc(-c3ccccc3)nc2c2ccccc12 0.521 µM
O=C(O)c1cnn(-c2nc(-c3ccc(Cl)cc3)cs2)c1C(F)(F)F 13.1 µM
CC1CCCCN1C(=O)c1cc2c(=O)n3ccccc3nc2s1 (stereo not given) 16.5 µM
O=C(Nc1cccc(Cl)c1)OCc1ccccn1 6.56 µM
Fc1ccc2nc(Nc3nc4cc5c(cc4s3)OCO5)sc2c1 1.65 µM
Nc1nnnn1/N=C/c1ccc(N2CCCCC2)c([N+](=O)[O-])c1 16.5 µM
COc1ccc(-c2cc(=NC(CC(C)C)C(=O)O)c3cc(C)ccc3o2)cc1 (stereo not given) 0.369 µM
Cc1ccccc1NC(=O)c1ccc2c(c1)N(C)CCS2 3.69 µM
CCOc1ncccc1C(=O)OCC(=O)c1cc(C)n(Cc2ccco2)c1C 2.07 µM
Brc1ccc(-c2ncc3ccccn23)cc1 7.36 µM
COc1ccccc1-c1nn2c(-c3ccco3)nnc2s1 4.65 µM
Cc1ccc2nc(-c3ccc(NC(=S)NC(=O)C(C)C)cc3)sc2c1 0.927 µM
COc1cccc(Nc2nc(N)nc(C(F)(F)F)n2)c1 18.5 µM
Cc1cc(C(=O)COC(=O)c2ccco2)c(C)n1Cc1ccco1 4.65 µM
COc1ccc(C(=O)CCNc2cccc(Cl)c2)cc1 7.36 µM
CN(C)Cc1c(-c2ccc(Cl)cc2)nc2ccccn12 6.56 µM
CSc1nc2ccc(NC(=O)c3ccco3)cc2s1 1.47 µM
Cc1cc(N2CCOCC2)nc(SCC(=O)c2ccccc2)n1 13.1 µM
N/C(=N\OC(=O)c1ccc2c(c1)OCO2)c1cccnc1 3.69 µM
CCN(CC)S(=O)(=O)c1nnc(NC(=O)COc2ccc(Cl)cc2)s1 0.521 µM
c1csc(-c2nc3ccccc3s2)c1 5.85 µM
COc1nc(Nc2cccc(C(F)(F)F)c2)nc(OC)n1 14.7 µM
COc1cc(SC)ccc1C(=O)NCCOc1ccccc1Cl 2.93 µM
Cc1ccc(NC(=O)CCOc2ccccc2)cc1 5.85 µM and 8.26 µM
CSc1nnc(-c2cc3c(s2)-c2ccccc2CC3)o1 1.17 µM
COC(=O)Nc1ccc(OCc2ccccc2)cc1 5.21 µM
CCOc1ccc(NC(=O)Cc2ccccc2)cc1 2.61 µM
Cc1ccc(NC(=O)Nc2ccc3c(c2)OCO3)nc1 2.33 µM
COc1ccccc1C1N=C(c2ccccc2C)NO1 (stereo not given) 7.36 µM
Cc1nc2ccc(NC(=O)c3ccc(Br)o3)cc2s1 2.93 µM
C/C(=N\Nc1nc2ccccc2s1)c1ccc2c(c1)OCO2 10.4 µM
CC(=O)Nc1ccc(-c2nc3ccc(NC(C)=O)cc3o2)cc1 3.69 µM
Cc1nc2cc(Cl)c(Cl)cc2nc1C 16.5 µM
Nc1nc2ccc(NC(=O)c3ccco3)cc2s1 7.36 µM
N/C(=N\OC(=O)Cc1ccccc1)c1ccccc1Cl 5.85 µM
CCCC(=O)Nc1cc2nn(-c3ccccc3)nc2cc1C 0.369 µM
Cc1cc2c([nH]c3ccccc32)c2c1OC(C)(C)C=C2 3.69 µM
COc1ccccc1C(=O)O/N=C(\N)c1ccccc1Cl 3.29 µM
Clc1cccc(Cl)c1C1=NOC(c2nnc(-c3ccccc3)o2)C1 (stereo not given) 13.1 µM
Cc1cc2oc(C(=O)Nc3nonc3C)c(C)c2cc1C 0.656 µM
CC(=O)c1cnc2cc(-c3ccc(C)cc3)nn2c1C 1.04 µM
COC(=O)c1ccc(NC(=S)Nc2ccccn2)cc1 2.07 µM
Nc1nnc(COc2ccc(Br)cc2Br)s1 5.21 µM
Cc1nn(Cc2ccccc2)c(Cl)c1C(=O)NCCc1ccccc1 2.33 µM
O=S(=O)(Nc1cccc(-c2ccc(N3CCCCCC3)nn2)c1)c1ccc(F)cc1 13.1 µM
COc1cc(SC)ccc1C(=O)NCCOc1ccc(F)cc1 7.36 µM
CC(C)c1ccc(CNc2nc(-c3ccco3)nn2C(=O)c2ccc([N+](=O)[O-])cc2)cc1 2.07 µM
CSc1nc2ccc(NC(=O)c3c(F)cccc3F)cc2s1 7.36 µM
Cc1nc2ccccc2nc1N/N=C/c1ccc(O)cc1 18.5 µM
Cc1cc(N2CCN(C)CC2)nc2ccc(NC(=O)Nc3ccccc3)cc12 7.36 µM
Cc1ccc(CC(=O)O/N=C(\N)c2ccccn2)cc1 4.14 µM
O=C(Nc1ccccc1O)c1cc2cc(Br)ccc2oc1=O 0.521 µM
Cc1ccccc1-c1nnc(-c2ccc(Cl)cc2)o1 2.07 µM
CC(C)CC(=O)Nc1ccc2nn(-c3ccccc3)nc2c1 0.656 µM
COc1ccc(C(=O)Nc2nc3ccccc3[nH]2)cc1OC 1.85 µM
COc1ccccc1C(=O)N/N=C/c1ccc2c(c1)OCO2 3.29 µM
